# Columns and labels:
# [1] = molecular target: Tyrosine-protein kinase SYK (Homo sapiens) (UniProt P43405); details: at 10 µM
# [2] = molecular target: T1, Mitogen-activated protein kinase kinase kinase 7 (Homo sapiens) (UniProt O43318); details: at 1 µM
# T1 sequence (whole entry): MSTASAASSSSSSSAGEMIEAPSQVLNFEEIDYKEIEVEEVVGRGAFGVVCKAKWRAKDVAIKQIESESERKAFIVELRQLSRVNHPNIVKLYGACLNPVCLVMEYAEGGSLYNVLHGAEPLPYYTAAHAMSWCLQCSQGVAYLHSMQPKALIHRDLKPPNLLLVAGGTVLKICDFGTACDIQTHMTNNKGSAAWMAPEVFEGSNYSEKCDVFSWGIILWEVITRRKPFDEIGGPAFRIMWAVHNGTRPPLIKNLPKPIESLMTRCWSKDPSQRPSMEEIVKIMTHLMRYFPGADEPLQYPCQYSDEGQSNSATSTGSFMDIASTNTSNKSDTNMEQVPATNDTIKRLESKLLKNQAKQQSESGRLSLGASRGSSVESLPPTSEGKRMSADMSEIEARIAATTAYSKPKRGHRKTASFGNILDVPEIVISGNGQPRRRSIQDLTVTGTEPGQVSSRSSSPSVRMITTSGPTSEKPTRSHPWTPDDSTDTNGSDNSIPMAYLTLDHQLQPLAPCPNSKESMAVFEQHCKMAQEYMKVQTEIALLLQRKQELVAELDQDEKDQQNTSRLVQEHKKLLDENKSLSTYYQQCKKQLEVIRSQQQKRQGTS
# [3] = molecular target: T1, Mitogen-activated protein kinase kinase kinase 7 (Homo sapiens); details: at 10 µM
# [4] = molecular target: T2, Serine/threonine-protein kinase TAO1 (Homo sapiens) (UniProt Q7L7X3); details: at 1 µM
# T2 sequence (whole entry): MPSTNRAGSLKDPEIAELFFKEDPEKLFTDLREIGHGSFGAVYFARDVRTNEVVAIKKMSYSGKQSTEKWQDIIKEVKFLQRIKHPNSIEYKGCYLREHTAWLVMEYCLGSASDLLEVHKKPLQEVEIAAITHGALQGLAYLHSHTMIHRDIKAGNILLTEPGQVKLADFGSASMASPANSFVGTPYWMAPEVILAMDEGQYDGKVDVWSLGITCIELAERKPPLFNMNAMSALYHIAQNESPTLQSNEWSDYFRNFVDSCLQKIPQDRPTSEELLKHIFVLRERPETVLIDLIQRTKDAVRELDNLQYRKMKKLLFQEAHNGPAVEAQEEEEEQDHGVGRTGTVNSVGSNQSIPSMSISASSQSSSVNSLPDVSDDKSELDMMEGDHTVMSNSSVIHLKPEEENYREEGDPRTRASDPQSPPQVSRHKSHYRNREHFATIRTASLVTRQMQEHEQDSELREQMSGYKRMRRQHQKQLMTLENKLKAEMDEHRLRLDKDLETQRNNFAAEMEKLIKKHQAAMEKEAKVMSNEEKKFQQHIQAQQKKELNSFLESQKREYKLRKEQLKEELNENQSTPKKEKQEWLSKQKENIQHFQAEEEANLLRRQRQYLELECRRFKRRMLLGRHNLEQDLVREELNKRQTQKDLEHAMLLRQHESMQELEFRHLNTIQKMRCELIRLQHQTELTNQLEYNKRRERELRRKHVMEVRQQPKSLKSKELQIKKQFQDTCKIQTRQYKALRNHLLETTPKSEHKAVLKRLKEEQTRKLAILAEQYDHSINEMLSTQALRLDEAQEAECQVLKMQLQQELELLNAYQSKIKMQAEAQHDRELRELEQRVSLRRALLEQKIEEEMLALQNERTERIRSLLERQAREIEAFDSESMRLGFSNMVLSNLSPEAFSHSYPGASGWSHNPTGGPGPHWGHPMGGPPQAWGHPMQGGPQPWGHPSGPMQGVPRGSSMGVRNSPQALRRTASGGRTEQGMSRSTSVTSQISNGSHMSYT
# [5] = molecular target: T2, Serine/threonine-protein kinase TAO1 (Homo sapiens); details: at 10 µM
# [6] = molecular target: T3, Serine/threonine-protein kinase TAO2 (Homo sapiens) (UniProt Q9UL54); details: at 1 µM
# T3 sequence (whole entry): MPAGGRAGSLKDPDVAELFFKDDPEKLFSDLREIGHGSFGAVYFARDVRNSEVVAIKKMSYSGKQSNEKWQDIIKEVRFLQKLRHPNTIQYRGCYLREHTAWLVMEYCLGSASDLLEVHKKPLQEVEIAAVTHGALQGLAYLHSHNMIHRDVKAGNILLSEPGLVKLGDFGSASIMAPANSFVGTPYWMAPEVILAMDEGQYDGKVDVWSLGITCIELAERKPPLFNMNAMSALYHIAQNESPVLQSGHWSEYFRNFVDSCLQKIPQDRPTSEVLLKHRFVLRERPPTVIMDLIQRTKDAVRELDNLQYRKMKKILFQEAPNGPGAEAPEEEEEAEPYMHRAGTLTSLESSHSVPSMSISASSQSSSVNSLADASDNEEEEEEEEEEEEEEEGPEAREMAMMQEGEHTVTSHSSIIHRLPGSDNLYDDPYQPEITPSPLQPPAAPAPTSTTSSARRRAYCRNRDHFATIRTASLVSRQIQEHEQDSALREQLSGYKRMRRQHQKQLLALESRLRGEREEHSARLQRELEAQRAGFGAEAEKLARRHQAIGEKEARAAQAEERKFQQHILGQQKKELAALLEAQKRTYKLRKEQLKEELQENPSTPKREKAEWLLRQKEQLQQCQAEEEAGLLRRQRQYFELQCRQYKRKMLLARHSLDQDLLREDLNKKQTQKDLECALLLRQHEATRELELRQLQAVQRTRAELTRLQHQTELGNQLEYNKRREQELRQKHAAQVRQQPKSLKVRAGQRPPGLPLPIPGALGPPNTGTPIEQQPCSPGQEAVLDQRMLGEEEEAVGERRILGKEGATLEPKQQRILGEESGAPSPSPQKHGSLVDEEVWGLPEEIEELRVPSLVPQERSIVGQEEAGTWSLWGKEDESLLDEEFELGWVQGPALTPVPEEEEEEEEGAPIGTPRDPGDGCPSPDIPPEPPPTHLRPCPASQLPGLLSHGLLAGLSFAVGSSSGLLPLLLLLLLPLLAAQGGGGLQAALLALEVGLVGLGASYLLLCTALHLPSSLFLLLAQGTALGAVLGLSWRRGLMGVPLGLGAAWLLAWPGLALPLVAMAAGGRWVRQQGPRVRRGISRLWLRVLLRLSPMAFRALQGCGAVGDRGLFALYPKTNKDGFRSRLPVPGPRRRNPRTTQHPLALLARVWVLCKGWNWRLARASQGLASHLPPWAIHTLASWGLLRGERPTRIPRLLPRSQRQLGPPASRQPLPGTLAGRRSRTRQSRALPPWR
# [7] = molecular target: T3, Serine/threonine-protein kinase TAO2 (Homo sapiens); details: at 10 µM
# [8] = molecular target: T4, Serine/threonine-protein kinase TAO3 (Homo sapiens) (UniProt Q9H2K8); details: at 1 µM
# T4 sequence (whole entry): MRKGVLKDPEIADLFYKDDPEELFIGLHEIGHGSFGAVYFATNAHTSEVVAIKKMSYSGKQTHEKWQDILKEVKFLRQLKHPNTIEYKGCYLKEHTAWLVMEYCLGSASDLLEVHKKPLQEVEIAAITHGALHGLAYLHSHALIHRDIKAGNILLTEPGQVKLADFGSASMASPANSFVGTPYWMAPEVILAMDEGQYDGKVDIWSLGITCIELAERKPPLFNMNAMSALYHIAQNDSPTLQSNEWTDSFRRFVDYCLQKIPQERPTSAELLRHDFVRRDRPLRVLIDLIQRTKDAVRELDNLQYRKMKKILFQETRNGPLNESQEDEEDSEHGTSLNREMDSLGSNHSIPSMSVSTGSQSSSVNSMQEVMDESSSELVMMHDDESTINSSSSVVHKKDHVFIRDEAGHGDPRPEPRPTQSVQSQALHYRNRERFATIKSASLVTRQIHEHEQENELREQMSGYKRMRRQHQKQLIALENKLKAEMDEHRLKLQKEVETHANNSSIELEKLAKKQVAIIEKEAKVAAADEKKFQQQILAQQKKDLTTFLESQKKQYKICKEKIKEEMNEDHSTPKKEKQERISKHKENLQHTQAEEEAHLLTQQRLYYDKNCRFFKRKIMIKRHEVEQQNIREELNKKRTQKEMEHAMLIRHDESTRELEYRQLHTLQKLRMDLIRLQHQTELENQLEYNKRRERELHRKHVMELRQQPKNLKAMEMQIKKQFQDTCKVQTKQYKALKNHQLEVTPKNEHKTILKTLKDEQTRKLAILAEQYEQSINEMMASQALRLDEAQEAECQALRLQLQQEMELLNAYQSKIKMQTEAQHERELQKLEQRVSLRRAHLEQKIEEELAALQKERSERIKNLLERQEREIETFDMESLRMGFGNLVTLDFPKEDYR
# [9] = molecular target: T4, Serine/threonine-protein kinase TAO3 (Homo sapiens); details: at 10 µM
# [10] = molecular target: T5, Serine/threonine-protein kinase TBK1 (Homo sapiens) (UniProt Q9UHD2); details: at 1 µM
# T5 sequence (whole entry): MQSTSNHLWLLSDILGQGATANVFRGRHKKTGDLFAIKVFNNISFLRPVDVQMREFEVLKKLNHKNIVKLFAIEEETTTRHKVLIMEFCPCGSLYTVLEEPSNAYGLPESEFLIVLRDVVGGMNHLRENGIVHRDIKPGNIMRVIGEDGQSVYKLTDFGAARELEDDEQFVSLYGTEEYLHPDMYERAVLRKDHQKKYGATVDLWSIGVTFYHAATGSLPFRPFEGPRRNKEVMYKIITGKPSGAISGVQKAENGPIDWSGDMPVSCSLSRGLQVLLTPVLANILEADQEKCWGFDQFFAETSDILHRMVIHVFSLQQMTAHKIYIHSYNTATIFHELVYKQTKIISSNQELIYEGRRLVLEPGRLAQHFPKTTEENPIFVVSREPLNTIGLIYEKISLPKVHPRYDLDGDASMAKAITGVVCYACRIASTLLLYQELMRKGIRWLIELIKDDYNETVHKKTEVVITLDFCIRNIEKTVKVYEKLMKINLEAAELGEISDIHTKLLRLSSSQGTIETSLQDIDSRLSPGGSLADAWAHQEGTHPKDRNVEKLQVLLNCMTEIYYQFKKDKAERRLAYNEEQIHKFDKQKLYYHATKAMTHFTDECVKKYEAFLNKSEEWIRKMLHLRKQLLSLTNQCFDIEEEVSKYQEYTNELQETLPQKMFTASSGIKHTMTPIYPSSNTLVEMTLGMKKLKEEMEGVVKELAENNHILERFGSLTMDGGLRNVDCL
Structure (SMILES),residual activity [1] [%],residual activity [2] [%],residual activity [3] [%],residual activity [4] [%],residual activity [5] [%],residual activity [6] [%],residual activity [7] [%],residual activity [8] [%],residual activity [9] [%],residual activity [10] [%]
CC#CC(=O)Nc1cc2c(Nc3ccc(F)c(Cl)c3)ncnc2cn1,87,91,96,104,89,97,80,96,95,78
O=C1NC(=O)c2c1c1c3ccccc3[nH]c1c1[nH]c3cc(Br)ccc3c21,79,94,84,92,92,103,92,93,94,75
Cc1ccc(S(=O)(=O)/C=C/C#N)cc1,109,96,88,94,87,88,109,92,98,87
O=C1NC(=O)/C(=C\c2ccc3nccnc3c2)S1,92,94,93,71,14,99,44,72,16,56
CC(=O)O/N=C1\C(=C2\C(=O)Nc3cc(Br)ccc32)Nc2ccccc21,40,91,85,89,79,81,83,96,86,57
Nc1nc(Nc2ccc(S(N)(=O)=O)cc2)nn1C(=S)Nc1c(F)cccc1F,3,9,2,0,1,2,3,0,2,-1
COc1cc2ncnc(N3CCN(C(=O)Nc4ccc(Oc5ccccc5)cc4)CC3)c2cc1OC,83,85,82,94,78,95,64,85,77,57
Cn1cc(/C=C2\C(=O)Nc3ccc(S(N)(=O)=O)cc32)c2ccccc21,28,92,77,74,37,100,88,74,66,8
O=C(Nc1cccc(Nc2nccc(Nc3cccc(C(F)(F)F)c3)n2)c1)C1CC1,75,105,99,95,56,92,29,104,67,78
COc1ccc(CNc2nc(N(CCO)CCO)nc3c2ncn3C(C)C)cc1,114,92,82,96,81,96,95,92,71,69
CCC(=O)Nc1ccc2ncnc(Nc3cccc(Br)c3)c2c1,84,92,90,96,86,98,91,96,95,69
O=Nc1c(-c2c(O)[nH]c3ccccc23)[nH]c2ccccc12,60,64,71,83,39,75,26,85,28,9
Cc1cc2ncc(-c3ccccc3)nc2cc1C,108,96,95,109,101,106,91,100,101,86
Cc1nc2cc3nc(-c4cccs4)cnc3cc2n1C,93,96,100,111,100,113,98,98,95,105
NC(=O)c1ccc2[nH]c(-c3ccc(Oc4ccc(Cl)cc4)cc3)nc2c1,96,92,81,89,72,88,99,98,79,67
O=[N+]([O-])c1ccc(-c2nc(-c3ccc(F)cc3)c(-c3ccncc3)[nH]2)cc1,107,104,91,97,91,109,103,98,96,87
